Screening data as filed in PubChem.
H9c2 protect = cardioprotection against H2O2-induced cell death, primary screen, uHTS, H9c2 cells, ATPLite luminescence; H9c2 cardiomyocytes, H2O2 injury protection, 2 h; protection from H2O2 cell death, % at 20 µM; 0.63% of 360,000 active; AID 588492, 2011;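 active = compounds giving at least 50% protection of heart cells from peroxide-induced death in the single-dose screen, raw or plate-pattern-corrected value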;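 note: 0% = DMSO wells with peroxide and 100% = DMSO wells without peroxide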
Cl transport mod = KCC2 cotransporter modulators, thallium flux, primary screen, cell-based, HEK293 KCC2, FluoZin-2 fluorescence, MLSMR; KCC2 cells, thallium flux FluoZin-2 fluorescence; Solute carrier family 12 member 5 (Homo sapiens), Q9H2X9; B-score of Tl+ flux slope (higher = more flux/activation; lower = inhibition) at 10 µM; AID 1456, 2008; 2.2% of 190,000 active;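 active = thallium flux slope and its plate-corrected score both differing from the plate sample mean at a set confidence after two filtering rounds, in either direction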;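 note: slope of fluorescence scaled to starting intensity during 10 to 20 s after thallium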
PHOSPHO1 block = PubChem AID 1565 | Phosphoethanolamine/phosphocholine phosphatase (Homo sapiens), Q8TCT1 | recombinant PHOSPHO1, absorbance phosphatase assay | inhibition, % at 13.3 µM | 1.1% of 290,000 active; in the data active = inhibition above about 60%
Calb FLC = C. albicans growth inhibition with fluconazole, primary screen, CaCi-2 strain, Alamar Blue fluorescence | C. albicans CaCi-2 (fluconazole-resistant clinical isolate) + fluconazole, 48 h | growth inhibition, % (no concentration beside the values) | 0.57% of 300,000 active | AID 1979, 2009;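 active = growth inhibition above about 58% in most replicates, limit read from the data, passing the limit was not always enough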;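 note: all wells also contain fluconazole at 8 µg/ml as a sub-toxic cotreatment; 0% = median of DMSO wells and 100% = median of geldanamycin control wells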
Efflux pump inh = inhibitors of Candida efflux pumps in yeast, primary screen, S. cerevisiae, Nile Red, multiplex | S. cerevisiae Candida pump triplex | 0.44% of 330,000 active | inhibition, % at 10 µM;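 active = plate passing quality check with inhibition over a set limit, or well fluorescence over plate mean plus 4 SD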;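 note: Nile Red retained in pooled yeast measured as flow cytometry median fluorescence; 0% = buffer negative control and 100% = Enniatin B positive control; higher means more Nile Red kept so more efflux inhibition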
Active calls of the source: *. Shown are actives, neighbours in structure and some others; about 3.3% of the full set was active somewhere.

CCCCCCCCCCCCCCCC[n+]1cccc2ccccc21 was read as H9c2 protect -21.6, Cl transport mod 1.25, PHOSPHO1 block 6.0 and Efflux pump inh 1.1*.
`CCc1ccc(OCC(=O)NC(=S)Nc2ccc(C)cc2C)c(Br)c1` gave H9c2 protect -4.2, PHOSPHO1 block 1.6, Calb FLC 4.3 and Efflux pump inh 0.1.
For O=c1oc(-c2ccccc2Cl)nc2ccsc12 the results were H9c2 protect 18.6, PHOSPHO1 block -1.3, Calb FLC 2.2 and Efflux pump inh 0.2.
`COC(=O)[C@@]12CCCCN1[C@H](c1ccc(-c3ccccc3)c(OC)c1)[C@H]1C(=O)N(C)C(=O)[C@H]12` gave H9c2 protect 8.6 and Efflux pump inh 0.0.
`COc1ccc(S(=O)(=O)N2CCC(Nc3ccccc3Cl)CC2)cc1` gave H9c2 protect -3.5, PHOSPHO1 block 61.0*, Calb FLC 10.9 and Efflux pump inh 0.0.
For C=CCn1c(COc2ccc(F)cc2)nnc1SCC(=O)NC(=O)NCc1ccco1 the results were H9c2 protect -2.0, Cl transport mod -0.548, PHOSPHO1 block 93.4*, Calb FLC 6.0 and Efflux pump inh -0.1.
COc1ccc(CNc2oc(COc3ccccc3Cl)nc2C#N)cc1 was read as H9c2 protect -7.9, PHOSPHO1 block 15.0, Calb FLC 20.9 and Efflux pump inh 0.0.
N#Cc1c(Cl)cccc1N1CCC(C(N)=O)CC1 was read as H9c2 protect -4.9, Cl transport mod -0.188, PHOSPHO1 block 28.8, Calb FLC 3.4 and Efflux pump inh -0.1.
CN1C[C@@H]2C(c3ccccc3)C3(c4ccccc4)CC2(C3)[C@H]1c1ccccc1 (some centres undefined) was read as H9c2 protect -4.1, Cl transport mod -0.663, PHOSPHO1 block 39.7, Calb FLC 109.6* and Efflux pump inh 0.0.
`CCn1c(NC(=S)Nc2ccccc2)nc2ccccc21` gave H9c2 protect 0.5, Cl transport mod 13*, PHOSPHO1 block -120.8, Calb FLC 6.2 and Efflux pump inh 0.0.
For CCOC(=O)C1CCN(S(=O)(=O)c2cn(C)cn2)CC1 the results were H9c2 protect 1.5, PHOSPHO1 block 0.4, Calb FLC -1.4 and Efflux pump inh 0.1.
For CC1CN(c2nn3c(=O)c4ccccc4nc3c3ccccc23)CC(C)O1 (centres undefined) the results were H9c2 protect 65.2*, Cl transport mod -1.74, PHOSPHO1 block 18.0, Calb FLC -0.2 and Efflux pump inh 0.1.
Screening O=C(CSc1nnc(COc2ccc(Cl)cc2)o1)Nc1ccc(N2CCOCC2)cc1 returned H9c2 protect -5.4.
`O=C(Nc1cc(F)ccc1F)C1CCN(S(=O)(=O)c2cccc3nonc23)CC1` gave H9c2 protect 3.9, PHOSPHO1 block 28.0, Calb FLC -1.0 and Efflux pump inh 0.3.
For Cc1ccc(OC(C)C(=O)Nc2ccc3c(c2)n(C)c(=O)n3C)cc1C (centres undefined) the results were H9c2 protect 1.2, PHOSPHO1 block 60.0*, Calb FLC -0.4 and Efflux pump inh -0.1.
COc1cc2ccccc2cc1C(=O)N1CCCCC1 was read as H9c2 protect -1.0, Calb FLC 9.8 and Efflux pump inh -0.1.
Screening COCCn1ccc2c(OCC(=O)Nc3ccccc3OC)cccc2c1=O returned H9c2 protect 53.8*, Calb FLC 7.7 and Efflux pump inh -0.1.
Screening Cn1c(C(=O)NCCCN2CCCCCC2)cc2c(=O)n(C)c3ccccc3c21 returned H9c2 protect 7.0, Cl transport mod -1.5, PHOSPHO1 block -10.0 and Efflux pump inh -0.1.
Screening COc1ccc(-c2nnc(-c3cc(OC)c(OC)c(OC)c3)o2)cc1OC returned H9c2 protect 58.2*, Cl transport mod -0.23, PHOSPHO1 block -14.1, Calb FLC -3.2 and Efflux pump inh 0.0.
`C/C(=N\NC(=O)CSCc1ccccc1Cl)c1cc(O)ccc1O` gave H9c2 protect 50.8*, Cl transport mod -2.97, PHOSPHO1 block -11.1, Calb FLC 95.0* and Efflux pump inh -0.1.
Cc1cccc(C(=O)NCC(=O)N2CCN(c3ccccn3)CC2)c1 was read as H9c2 protect 1.4 and Efflux pump inh 0.0.
`Cc1ccc(C(=O)Nn2c(O)c(C=C3N=c4ccccc4=N3)sc2=S)cc1` gave H9c2 protect -6.8, PHOSPHO1 block -104.6, Calb FLC 26.0 and Efflux pump inh -0.1.
Screening N#C/C(=C(/O)c1ccco1)c1nc2ccccc2[nH]1 returned H9c2 protect -9.9, Cl transport mod -0.385, PHOSPHO1 block 24.4, Calb FLC 78.9* and Efflux pump inh 0.0.
Screening Cn1c(=O)c(=O)n(C)c2cc(S(=O)(=O)N3CCC(Cc4ccccc4)CC3)ccc21 returned H9c2 protect -3.1, PHOSPHO1 block 13.4, Calb FLC 15.2 and Efflux pump inh 0.3.
Screening CCN(c1ccc(NC(=O)COC(=O)c2ccc([N+](=O)[O-])o2)cc1)C(C)C returned H9c2 protect 60.9* and Efflux pump inh 0.1.
COc1ccc(CCNC(=O)CCC(=O)Nc2ccccc2[N+](=O)[O-])cc1OC was read as H9c2 protect -1.7, PHOSPHO1 block 23.9, Calb FLC -5.1 and Efflux pump inh -0.3.
`CC1CN(CCN2CC(C)N(C=O)CC2C)C(C)CN1C=O` (centres undefined) gave H9c2 protect 5.9.
C=CCn1c(CNc2ccc(C)cc2)nnc1SCC(=O)N/N=C/c1ccc(O)cc1O was read as H9c2 protect 68.1*, Cl transport mod -0.187, PHOSPHO1 block 11.7, Calb FLC 5.6 and Efflux pump inh -0.1.
Screening COc1cccc(/C=N/NC(=O)CSc2nnc(C)n2-c2ccccc2)c1O returned H9c2 protect 79.6*, Cl transport mod -1.71, PHOSPHO1 block 25.8, Calb FLC 17.6 and Efflux pump inh 0.1.
For COC(=O)N1C/C=C\C(c2ccc(OC)cc2)N(Cc2ccc(F)cc2)C(=O)C1 (centres undefined) the results were H9c2 protect 6.1, Cl transport mod 0.153, PHOSPHO1 block 17.7 and Calb FLC -1.6.
For C/C(=C\c1ccccc1)CN1CCN(c2cccc(Cl)c2)CC1 the results were H9c2 protect -14.0, Cl transport mod -0.64, PHOSPHO1 block 52.9, Calb FLC 9.1 and Efflux pump inh -0.1.
COc1ccccc1C(=O)NC(=Nc1nc2ccccc2o1)NC(=O)c1ccccc1OC was read as H9c2 protect 15.2, Cl transport mod -3.27, PHOSPHO1 block -3.2, Calb FLC 6.2 and Efflux pump inh 0.3.
`COCCCNC(=S)Nc1ccccc1[N+](=O)[O-]` gave H9c2 protect -3.7, Cl transport mod 0.398, PHOSPHO1 block 60.0*, Calb FLC -27.6 and Efflux pump inh -0.2.
